Source: PubChem BioAssay (NCI)
The panel holds about 83,000 compounds, 20% with a hit somewhere; the sample as a whole holds those more often.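 Negative percent growth values reflect cell death: -40 means 40% of the cells present at the start died, and -100 means all died.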 Unmarked numbers belong to inactive results. Active and inactive are the calls of the source.

Tested on: MCF7 breast
Assay: NCI-60 one-dose screen, 48 h (100 = growth as untreated, 0 = no growth, -100 = all killed)
Conditions: 10 µM unless noted
Method: Growth inhibition of the MCF7 human tumor cell line is measured as a screen for anti-cancer activity. Cells are grown in 96 well plates and exposed to the test compound for 48 hours. Compounds are tested at a single concentration, which is 10^-5 M for most compounds. The reported endpoint is percent growth (GI% or GIPRCNT), where numbers from 0 - 100% represent growth inhibition, and numbers from -100% - 0 represent cell death. For example, a value of 40 represents 60% growth inhibition. A value of 0 means no net growth occurred over the course of the experiment. A value of -40 indicates 40% of cells at the beginning of the experiment died by the end of the experiment. A value of -100 means all cells are dead at the end of the experiment.
NCI-60 Human Tumor Cell Lines Screen was performed using the standard one-dose NCI protocol, which is described in more detail at https://dtp.cancer.gov/discovery_development/nci-60/default.htm.
Compounds with GIPRCNT values below 10 were considered active. Activity score was based on GIPRCNT using the following formula: […]
Score is 0 for GIPRCNT values of 100 or above, 50 for GIPRCNT values of 0, and 100 for GIPRCNT values of -100.

Compound	growth
CCNC(=O)Oc1ccc(/C(=C(/C)c2ccc(Cl)cc2)c2ccc(OCCN(C)C)cc2)cc1	18.1%
O=C1NC(=O)/C(=C/c2ccc(OCc3cc4ccccc4nc3Cl)cc2)S1	91.6%
COc1cc(CNC(=O)/C=C/c2ccccc2)ccc1OCC(=O)NO	89.9%
Nc1nc(N)c2c(n1)NC(c1ccccc1)CC(c1ccc(Nc3nc(NCCO)nc(Nc4ccc(Cl)cc4)n3)cc1)=N2 (stereo not given)	-71.3% (active)
CC1CCN(S(=O)(=O)c2ncsc2-c2ccccc2)CC1	72.3%
Nc1ccc(-c2nnc(SCc3ccc(O)c4ncccc34)o2)cc1	2.52% (active)
N#Cc1c(-c2cccs2)cc(-c2cnccn2)nc1SCC(=O)NNC(=S)Nc1ccc(F)cc1	86.1%
COc1c([C@@H](CC(C)C)OC(C)=O)ccc2c1C(=O)OCc1cc(C)cc(O)c1O2	18.4%
Nc1cc(F)ccc1NC(=O)c1ccc(NC(=O)C/C=C/c2cccnc2)cn1	5.2% (active)
N#Cc1c(NC(=O)c2ccccc2C(F)(F)F)sc2c1CCC(=O)C2	3.89% (active)
CCCCCCNC(=O)Oc1ccc(/C(=C(\C)c2ccc(OC)cc2)c2ccc(OCCN(C)C)cc2)cc1	23.6%
CCOC(=O)/C=c1\sc2n(c1=O)C1C(NN=2)N(CC)C(=O)N1CC (stereo not given)	11%
C(=C(\C1=NCCN1)n1cnc2ccccc21)/c1cccc2ccccc12	57.3%
Cn1cc(-c2nn3c(=O)cc(-c4ccccc4)nc3s2)c2cc(F)ccc21	34.5%
COc1cc(C2CC(c3ccc(Nc4nc(NCCO)nc(Nc5ccc(Cl)cc5)n4)cc3)=Nc3c(N)nc(N)nc3N2)cc(OC)c1OC (stereo not given)	42.7%
IP(CCCCCCCCCCSc1n(Cc2ccc3ccccc3c2)c(-c2ccccc2)c(-c2ccccc2)[n+]1Cc1ccc2ccccc2c1)(c1ccccc1)(c1ccccc1)c1ccccc1	-54.2% (active)
CCOC(=O)Nc1ccc(-c2nc(-c3cccc(O)c3)c(-c3ccnc(Br)c3)[nH]2)cc1	13.9%
C[C@H]1[C@H](C)CC[C@]2(COC(=O)c3cccnc3)CC[C@]3(C)C(=CC[C@@H]4[C@@]5(C)CCCNC(C)(C)[C@@H]5CC[C@]43C)[C@H]12	67.3%
Oc1ccc(CSc2nnc(-c3cnccn3)o2)c2cccnc12	5.44% (active)
c1cncc(-c2cn3nc(-c4c[nH]c5ccccc45)sc3n2)c1	34.7%

Compound	growth
COc1ccc(Cn2cc3c(c2-c2ccccc2)CCCc2cnoc2-3)cc1	22.9%
CC(C)(C)CC(C)(C)n1nnnc1C(Nc1ccccc1)c1cc2cccc3ccc4cccc1c4c32 (stereo not given)	61.6%
CC(=O)NC(C)(C)C(=O)N[C@@H](C)C(=O)NC(C)(C)C(=O)N[C@@H](C)C(=O)NC(C)(C)C(=O)N[C@@H](C)C(=O)N[C@@H](CCC(N)=O)C(=O)NC(C)(C)C(=O)N[C@H](C(=O)NC(C)(C)C(=O)NCC(=O)N[C@@H](CC(C)C)C(=O)NC(C)(C)C(=O)N1CCC[C@H]1C(=O)N[C@H](C(=O)NC(C)(C)C(=O)NC(C)(C)C(=O)N[C@@H](CCC(N)=O)C(=O)N[C@@H](CCC(N)=O)C(=O)N[C@H](CO)CC1CCCCC1)C(C)C)C(C)C	17.2% [5 µM]
CS(=O)c1nccc(-c2c(-c3ccc(F)c(OCc4ccccc4)c3)nc3sccn23)n1 (stereo not given)	-44.7% (active)
Oc1ccc(CSc2nnc(-c3ccccc3)o2)c2cccnc12	9.21% (active)
CCN1C(=O)N(CC)C2C1NN=C1SC(c3ccccc3)=CC(=O)N12 (stereo not given)	17.7%
Brc1cccc(/C=N/Nc2nc(N/N=C/c3cccc(Br)c3)nc(N3CCOCC3)n2)c1	22.1%
O=C(Nc1ccc(Cl)cc1)Nc1nc2ccc([N+](=O)[O-])cc2s1	-15.4% (active)
Cn1c(SC(C(=O)Nc2ccc(F)cc2)c2ccccc2)nc2ccccc2c1=O (stereo not given)	90.9%
O=S(=O)(Nc1cc(Cl)c(F)c(Cl)c1)c1ccc(-c2cnc(C3CC3)o2)cc1	20.2%
O=C1c2c(c3c4cc(O)ccc4oc3c3[nH]c4ccccc4c23)C(=O)N1O	6.15% (active)
C#C[C@]1(O)CC[C@H]2[C@@H]3CC=C4c5sc(Nc6cccc(Cl)n6)nc5CC[C@]4(C)[C@H]3CC[C@@]21C	-70.4% (active)
Cc1nc(-c2cc3ccccc3c(N3CCN(C)CC3)n2)cs1	92.7%
NC(N)=NS(=O)(=O)c1ccc(N=NC2C(=O)NN(c3ccccc3)C2=O)cc1 (stereo not given)	93.2%
CCOP(=O)(OCC)OC[C@]12CCC(C)(C)C[C@H]1C1=CC[C@@H]3[C@@]4(C)C/C(=C\c5cccnc5)[C@H](OP(=O)(OCC)OCC)C(C)(C)[C@@H]4CC[C@@]3(C)[C@]1(C)CC2	6.1% (active)
Cc1ccc(-c2cc(-c3ccc(N(C)C)cc3)n3c(n2)nc2ccccc23)cc1	59.2%
CC(C)=CCc1c2c(c(O)c3c1O[C@]14C(=C[C@@H]5C[C@H]1C(C)(C)O[C@@]4(C/C=C(/C)C(=O)O)C5=O)C3=O)CC(O)C(C)(C)O2 (stereo not given in full)	-41.4% (active)
CC(C)c1nn(-c2ccccc2)c(N2CCCCC2)c1/C=N/NC(N)=S	75.7%
C=C(C)[C@@H]1CC[C@]2(C)[C@H](CC=C3[C@@H]4CC(C)(C)CC[C@]4(C(=O)NCC#CCN4CCN(C)CC4)CC[C@]32C)[C@@]1(C)CCC#N	27%
CN(c1ccc(Br)cc1)S(=O)(=O)c1ccc(-c2cnc(C3CC3)o2)cc1	21.1%
